Experimental data as given in PubChem BioAssay (EPA / NIEHS).
Inconclusive results are not listed. Active and inactive are the calls of the source. The calls were made as follows: active = hit-call score of the fitted dose curve at least 0.9, where 1 is the maximum; inconclusive = response in the unintended direction; inactive = score below 0.9.

biological target: human Vitamin D Receptor (VDR), VDR (gene 7421) (UniProt P11473); experiment: ATG_VDR_TRANS: Attagene TRANS-FACTORIAL HepG2 Assay for human Vitamin D Receptor (VDR) (AID 2283022)
Sequence (P11473 whole entry, looked up, the tested form may be a part): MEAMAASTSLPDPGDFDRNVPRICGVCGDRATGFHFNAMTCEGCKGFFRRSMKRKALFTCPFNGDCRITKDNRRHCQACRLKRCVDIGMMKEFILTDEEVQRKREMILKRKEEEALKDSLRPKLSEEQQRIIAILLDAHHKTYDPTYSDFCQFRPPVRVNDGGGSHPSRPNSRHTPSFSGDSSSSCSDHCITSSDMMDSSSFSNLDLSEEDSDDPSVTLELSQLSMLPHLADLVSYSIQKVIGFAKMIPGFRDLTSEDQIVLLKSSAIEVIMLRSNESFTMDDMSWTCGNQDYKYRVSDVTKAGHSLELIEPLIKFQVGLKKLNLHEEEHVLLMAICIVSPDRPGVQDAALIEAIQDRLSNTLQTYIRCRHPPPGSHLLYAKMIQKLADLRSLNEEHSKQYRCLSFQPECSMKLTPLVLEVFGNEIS
Outline: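 HepG2 cells were transiently transfected with GAL4-UAS reporter units and a chimeric VDR-Gal4 construct, then dosed for 24 hours. Reporter mRNA was quantified by RT-PCR, fluorescent labeling, HpaI digestion and capillary electrophoresis; gain of signal analysed vs DMSO.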

outcome, inactive:
CCN(CC)CCOC(=O)c1ccc(N)cc1
CCC(C)(O)CCC=C(C)C (stereo not drawn)
N#Cc1ccccc1
CO[Si](CCCn1c(=O)n(CCC[Si](OC)(OC)OC)c(=O)n(CCC[Si](OC)(OC)OC)c1=O)(OC)OC
N#Cc1nc(Cl)c(Cl)c(Cl)c1Cl
COc1ccc(NC(=O)CC(C)=O)cc1
OCCN1CCNCC1
CCCCCCCCCCCCCCCC(=O)O
OCCOc1cccc(OCCO)c1
CC(=O)C(C)=O
COc1ccc(O)cc1
COc1cc(C(C)(C)C)c(O)c(C(C)(C)C)c1
NCCCN1CCOCC1
OC1C(O)C(O)C(O)C(O)C1O (stereo not drawn)
CCCCOCCOCCOCCOCCO
O=C1c2ccccc2C(=O)N1SC1CCCCC1
CCC(=O)/C=C/C1C(C)=CCCC1(C)C (stereo not drawn)
CC(C)(C)c1n[nH]c(=S)n(N)c1=O
O=C1NC(=O)c2ccccc21
CCCC1CCC(=O)O1 (stereo not drawn)
CCCC(C)C=O (stereo not drawn)
O=C1C(c2[nH]c3ccc(S(=O)(=O)O)cc3c2O)=Nc2ccc(S(=O)(=O)O)cc21
O=C(OCc1ccccc1)C(=O)OCc1ccccc1
CCCCOCCOCCSC#N
CC(C)=CCC[C@](C)(O)[C@@H]1CC=C(C)CC1
CC(C)(C)c1cc(CCC(=O)NN)cc(C(C)(C)C)c1O
CCC(=O)OCCC(C)CCC=C(C)C (stereo not drawn)
CC1=CCC2C(C1)C2(C)C (stereo not drawn)
COC(=O)Cc1cccc2ccccc12
CCCC(=O)OCCC(C)CCC=C(C)C (stereo not drawn)
CC(=O)Nc1ccc(C)cc1C
CC1(C)CCC(C)(C)c2cc(C(=O)Nc3ccc(C(=O)O)cc3)ccc21
CC1(C)OC[C@@H]2O[C@@]3(C(=O)O)OC(C)(C)O[C@H]3[C@@H]2O1
CC(c1cc2ccccc2s1)N(O)C(N)=O (stereo not drawn)
CC(C)=CCO
CC(C)=CCCC(C)CC=O (stereo not drawn)
COCCOCCOCCOCCOCCO
ClCCCl
